Assay results as given in PubChem BioAssay (NCI).
About 79,000 compounds went through this panel and 15% of them were active in at least one assay; those are over-represented in the sample as a whole. Calls of active or inactive are those of the source. No stated cut-off is given here; in the data, active means growth inhibition above about 70%; inactive means the rest.

Tests used:
[1] = NCI Yeast Anticancer Drug Screen. Data for the wt1 strain (AID 149);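 further: 0% = growth of vehicle-treated wt1 cultures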; conditions: S. cerevisiae wt1 strain (SPY 50644) growth inhibition, stronger effect = higher value
Procedure, shortened: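 Measured: growth of wt1 yeast under compound versus vehicle treatment, reported as inhibition.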

[2] = NCI Yeast Anticancer Drug Screen. Data for the rad50EPP+ strain (AID 151);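 further: 0% = growth of vehicle-treated control cultures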; conditions: S. cerevisiae rad50 mutant strain, stronger effect = higher value
Procedure, shortened: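 Genetically defined yeast (rad50EPP+, DNA damage repair alteration) is grown with compound, and inhibition of growth is expressed relative to vehicle-treated controls.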

[3] = NCI Yeast Anticancer Drug Screen. Data for the mgt1 strain (AID 153); conditions: S. cerevisiae mgt1 mutant growth inhibition, stronger effect = higher value
Procedure, shortened: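 In the mgt1 strain, test compounds were added and growth inhibition was determined relative to vehicle-treated controls.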

[4] = NCI Yeast Anticancer Drug Screen. Data for the rad50 strain (AID 155);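 further: 0% = growth of vehicle-only cultures of the same strain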; conditions: S. cerevisiae rad50 strain growth inhibition, stronger effect = higher value
Procedure, shortened: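 Growth of the mutant yeast was measured after compound exposure and referenced to vehicle-treated cultures.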

[5] = NCI Yeast Anticancer Drug Screen. Data for the mec2-1 strain (AID 157); conditions: S. cerevisiae mec2-1 strain, stronger effect = higher value
Procedure, shortened: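 Each compound was tested on mec2-1 yeast, a strain altered in DNA damage repair or cell cycle control. Growth inhibition is reported relative to vehicle.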

[6] = NCI Yeast Anticancer Drug Screen. Data for the rad14 strain (AID 159);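 further: 0% = growth of vehicle-treated control cultures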; conditions: S. cerevisiae rad14 strain growth inhibition, stronger effect = higher value
Procedure, shortened: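 Here, inhibition of yeast growth was measured after compound exposure, using a strain with a genetic defect in DNA damage repair and vehicle-treated cultures as the reference.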

[7] = NCI Yeast Anticancer Drug Screen. Data for the sgs1 mgt1 strain (AID 161);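 further: 0% = growth of cultures given vehicle only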; conditions: S. cerevisiae sgs1 mgt1 strain, stronger effect = higher value
Procedure, shortened: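 Genetically altered yeast, compound exposure, growth inhibition relative to vehicle.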

[8] = NCI Yeast Anticancer Drug Screen. Data for the CLN2oe strain (AID 163);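 further: 0% = growth of vehicle-only control cultures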; conditions: S. cerevisiae CLN2oe strain, stronger effect = higher value
Procedure, shortened: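 First, the altered yeast strain was treated with each compound; second, its growth was measured; finally, inhibition was derived by comparison with vehicle controls.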

[9] = NCI Yeast Anticancer Drug Screen. Data for the cln2 rad14 strain (AID 165);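 further: 0% = growth equal to vehicle treated cultures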; conditions: S. cerevisiae cln2 rad14 strain, stronger effect = higher value
Procedure, shortened: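 Test compounds were added to cln2 rad14 yeast cultures; inhibition of growth was then determined by comparison with vehicle treatment.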

[10] = NCI Yeast Anticancer Drug Screen. Data for the bub3 strain (AID 167); conditions: S. cerevisiae bub3 mutant strain, stronger effect = higher value
Procedure, shortened: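 Whole-cell yeast assay. The mutant strain was incubated with compounds, and growth inhibition was determined by comparison with vehicle-treated cells.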

[11] = NCI Yeast Anticancer Drug Screen. Data for the wt2 strain (AID 169);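 further: 0% = growth of vehicle-treated yeast cultures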; conditions: S. cerevisiae wt2 strain growth inhibition, stronger effect = higher value
Procedure, shortened: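 The panel's yeast strains carry defined changes in DNA repair or cell cycle genes. Each strain is grown with compound, and growth loss is scored relative to vehicle.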

[12] = NCI Yeast Anticancer Drug Screen. Data for the mlh1 strain (AID 171);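 further: 0% = growth of vehicle-treated control cultures of the same strain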; conditions: S. cerevisiae mlh1 strain growth inhibition, stronger effect = higher value
Procedure, shortened: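 Inhibition values reflect reduced yeast growth in the presence of compound, referenced to vehicle controls, using a strain chosen for its alteration in DNA repair or cell cycle control.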

[13] = NCI Yeast Anticancer Drug Screen. Data for the sgs1 strain (AID 173);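 further: 0% = growth of vehicle-only control cultures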; conditions: S. cerevisiae sgs1 mutant, stronger effect = higher value
Procedure, shortened: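 Vehicle-treated cultures served as reference for growth inhibition of a yeast strain altered in DNA damage repair or cell cycle control after compound exposure.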

[14] = NCI Yeast Anticancer Drug Screen. Data for the rad18 strain (AID 177); conditions: S. cerevisiae rad18 mutant growth inhibition, stronger effect = higher value
Procedure, shortened: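 Steps: expose repair-mutant yeast to compound; measure growth; express as inhibition relative to vehicle control.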

[15] = at 5.0 µM (retest, dose inferred, filed as 0.5)
[16] = at 50.0 µM (retest, dose inferred, filed as 5.0)

Measured: growth inhibition

CC(C)=CC(=O)O[C@@H]1CC(C)(C)CC2C3=CCC4[C@]56CC[C@](O)(OC5)C(C)(C)C6CC[C@@]4(C)C3(C)CC[C@]21C(=O)O (stereo not given in full)
inactive: [1]; at 1.2 µM -23% | [1]; at 3.7 µM 44% | [2]; at 1.2 µM -9% | [2]; at 3.7 µM -1% | [2]; at 11.0 µM 7% | [2]; at 33.0 µM 14% | [2]; at 100.0 µM 6% | [3]; at 1.2 µM -15% | [3]; at 3.7 µM 11% | [3]; at 11.0 µM 57% | [4]; at 1.2 µM 1% | [4]; at 3.7 µM 36% | [4]; [15] 10% | [5]; at 1.2 µM -8% | [5]; at 3.7 µM 31% | [5]; [15] 27% | [5]; at 11.0 µM 69% | [6]; at 1.2 µM -15% | [6]; at 3.7 µM 2% | [6]; at 11.0 µM 44% | [7]; [15] 11% | [8]; at 1.2 µM -5% | [8]; at 3.7 µM 54% | [9]; [15] 33% | [10]; at 1.2 µM -18% | [10]; at 3.7 µM 27% | [10]; [15] 25% | [11]; at 1.2 µM -11% | [11]; at 3.7 µM 18% | [11]; at 11.0 µM 61% | [12]; at 1.2 µM -13% | [12]; at 3.7 µM 21% | [12]; at 11.0 µM 58% | [13]; at 1.2 µM -3% | [13]; at 3.7 µM 46%
active: [1]; at 11.0 µM 85% | [1]; at 33.0 µM 93% | [1]; at 100.0 µM 92% | [3]; at 33.0 µM 89% | [3]; at 100.0 µM 91% | [4]; at 11.0 µM 75% | [4]; at 33.0 µM 94% | [4]; [16] 88% | [4]; at 50.0 µM 82.3% | [4]; at 100.0 µM 90% | [5]; at 33.0 µM 88% | [5]; [16] 87% | [5]; at 50.0 µM 83.2% | [5]; at 100.0 µM 89% | [6]; at 33.0 µM 78% | [6]; at 100.0 µM 84% | [7]; [16] 89% | [7]; at 50.0 µM 85.2% | [8]; at 11.0 µM 85% | [8]; at 33.0 µM 95% | [8]; at 100.0 µM 93% | [9]; [16] 92% | [9]; at 50.0 µM 79.3% | [10]; at 11.0 µM 81% | [10]; at 33.0 µM 92% | [10]; [16] 91% | [10]; at 50.0 µM 81.3% | [10]; at 100.0 µM 92% | [11]; at 33.0 µM 91% | [11]; at 100.0 µM 94% | [12]; at 33.0 µM 87% | [12]; at 100.0 µM 90% | [13]; at 11.0 µM 83% | [13]; at 33.0 µM 95% | [13]; at 100.0 µM 95%

CCN(CC)CC(O)c1ccc2ccc3ccccc3c2c1 (stereo not given)
active: [4]; at 50.0 µM 70.9% | [6]; at 100.0 µM 70% | [10]; [16] 71%
inactive: [1]; at 1.2 µM 4% | [1]; at 3.7 µM 10% | [1]; at 11.0 µM 18% | [1]; at 33.0 µM 16% | [1]; at 100.0 µM 19% | [2]; at 1.2 µM -1% | [2]; at 3.7 µM 1% | [2]; at 11.0 µM 2% | [2]; at 33.0 µM -1% | [2]; at 100.0 µM -11% | [3]; at 1.2 µM 2% | [3]; at 3.7 µM 4% | [3]; at 11.0 µM 6% | [3]; at 33.0 µM 21% | [3]; at 100.0 µM 59% | [4]; at 1.2 µM 6% | [4]; at 3.7 µM 10% | [4]; [15] -1% | [4]; at 11.0 µM 15% | [4]; at 33.0 µM 10% | [4]; [16] 52% | [4]; at 100.0 µM 39% | [5]; at 1.2 µM 3% | [5]; at 3.7 µM 7% | [5]; [15] 15% | [5]; at 11.0 µM 11% | [5]; at 33.0 µM 15% | [5]; [16] 20% | [5]; at 50.0 µM 37.4% | [5]; at 100.0 µM 33% | [6]; at 1.2 µM 7% | [6]; at 3.7 µM 23% | [6]; at 11.0 µM 35% | [6]; at 33.0 µM 28% | [7]; [15] 16% | [7]; [16] 7% | [7]; at 50.0 µM 42.7% | [8]; at 1.2 µM 0% | [8]; at 3.7 µM 5% | [8]; at 11.0 µM 15% | [8]; at 33.0 µM 35% | [8]; at 100.0 µM 57% | [9]; [15] -22% | [9]; [16] -22% | [9]; at 50.0 µM 32% | [10]; at 1.2 µM 1% | [10]; at 3.7 µM 4% | [10]; [15] 10% | [10]; at 11.0 µM -20% | [10]; at 33.0 µM 43% | [10]; at 50.0 µM 65.2% | [10]; at 100.0 µM 45% | [11]; at 1.2 µM 2% | [11]; at 3.7 µM 8% | [11]; at 11.0 µM 17% | [11]; at 33.0 µM 21% | [11]; at 100.0 µM 36% | [12]; at 1.2 µM 8% | [12]; at 3.7 µM 8% | [12]; at 11.0 µM 16% | [12]; at 33.0 µM 16% | [12]; at 100.0 µM 40% | [13]; at 1.2 µM 8% | [13]; at 3.7 µM 17% | [13]; at 11.0 µM 34% | [13]; at 33.0 µM 48% | [13]; at 100.0 µM 64% | [14]; at 1.2 µM 17% | [14]; at 3.7 µM 22% | [14]; at 11.0 µM 27% | [14]; at 33.0 µM 38% | [14]; at 100.0 µM 59%

CC(=O)N/N=C/C(C)(C)C(C)(C)/C=N/NC(C)=O
inactive: [1]; at 1.2 µM -3% | [1]; at 3.7 µM -5% | [1]; at 11.0 µM 2% | [1]; at 33.0 µM 27% | [1]; at 100.0 µM 42% | [2]; at 1.2 µM -3% | [2]; at 3.7 µM 11% | [2]; at 11.0 µM 10% | [2]; at 33.0 µM 18% | [3]; at 1.2 µM 2% | [3]; at 3.7 µM -2% | [3]; at 11.0 µM -4% | [3]; at 33.0 µM -5% | [3]; at 100.0 µM 6% | [4]; at 1.2 µM -13% | [4]; at 3.7 µM -6% | [4]; [15] 4% | [4]; at 11.0 µM 16% | [4]; at 33.0 µM 38% | [4]; [16] 51% | [4]; at 50.0 µM 50.5% | [5]; at 1.2 µM 5% | [5]; at 3.7 µM 2% | [5]; [15] 4% | [5]; at 11.0 µM 1% | [5]; at 33.0 µM 2% | [5]; [16] 39% | [5]; at 50.0 µM 19.2%
active: [2]; at 100.0 µM 71% | [4]; at 100.0 µM 98%
